# Assay results taken from PubChem BioAssay AID1445 (SRMLSC, 2008).
# About 910 (0.41%) of roughly 220,000 compounds were called active. The entries come from a sample that favours actives as a whole. Potency and affinity values are given separately. Values without a mark were called inactive.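 How the source made its calls: active means primary inhibition above the hit cutoff, then over 50% inhibition at one or more dose response concentrations (cut at about 23% in these data, passing the limit was not always enough); inconclusive means conflicting primary data, or primary hits not chosen for dose response; inactive means low primary inhibition, or under 50% at every dose.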
# Target: Aminopeptidase N (Plasmodium falciparum (isolate 3D7)) (UniProt O96935)
# Sequence (O96935 whole entry, looked up): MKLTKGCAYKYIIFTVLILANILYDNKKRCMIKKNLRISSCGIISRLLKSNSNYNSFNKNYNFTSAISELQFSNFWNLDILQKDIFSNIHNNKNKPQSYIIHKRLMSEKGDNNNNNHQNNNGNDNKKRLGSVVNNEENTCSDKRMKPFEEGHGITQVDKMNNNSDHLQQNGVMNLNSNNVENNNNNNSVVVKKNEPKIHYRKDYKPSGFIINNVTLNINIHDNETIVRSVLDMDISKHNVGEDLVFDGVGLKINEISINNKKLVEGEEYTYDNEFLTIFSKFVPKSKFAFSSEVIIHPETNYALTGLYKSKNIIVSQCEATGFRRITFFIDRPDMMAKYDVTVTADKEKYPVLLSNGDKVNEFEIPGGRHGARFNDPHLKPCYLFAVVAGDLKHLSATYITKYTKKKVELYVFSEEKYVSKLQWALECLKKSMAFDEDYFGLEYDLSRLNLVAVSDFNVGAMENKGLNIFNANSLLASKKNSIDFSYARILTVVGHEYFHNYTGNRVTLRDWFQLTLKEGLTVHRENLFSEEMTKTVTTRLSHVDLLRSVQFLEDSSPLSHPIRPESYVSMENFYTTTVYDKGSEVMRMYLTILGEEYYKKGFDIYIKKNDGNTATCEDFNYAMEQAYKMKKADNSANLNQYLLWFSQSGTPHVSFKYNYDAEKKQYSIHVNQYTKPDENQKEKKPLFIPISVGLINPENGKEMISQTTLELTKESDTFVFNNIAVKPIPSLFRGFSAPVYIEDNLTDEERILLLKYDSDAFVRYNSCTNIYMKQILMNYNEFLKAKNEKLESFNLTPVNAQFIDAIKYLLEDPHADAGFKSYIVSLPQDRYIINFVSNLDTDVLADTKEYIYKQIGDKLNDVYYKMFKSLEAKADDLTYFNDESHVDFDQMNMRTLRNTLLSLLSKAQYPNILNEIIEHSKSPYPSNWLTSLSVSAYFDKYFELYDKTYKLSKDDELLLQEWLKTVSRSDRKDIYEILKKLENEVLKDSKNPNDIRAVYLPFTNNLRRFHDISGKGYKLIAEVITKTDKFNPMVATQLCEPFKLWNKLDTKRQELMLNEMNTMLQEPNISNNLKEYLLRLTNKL
# Assay: P. falciparum M1AAP inhibitors, biochemical, fluorogenic H-Leu-NHMec substrate, 1536-well (AID 1445);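 further: plate controls were DMSO full reaction for no effect and no enzyme background for full effect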
# Conditions: recombinant M1AAP, H-Leu-NHMec fluorogenic kinetic assay; at 30 µM, active compounds read high unless noted
row,Compound,inhibition
1,CCc1n[nH]c(=S)n1/N=C/c1ccccc1OCc1ccc(Cl)cc1,3.79%
2,CC1(C)CC(=O)C(/C=N/n2c(C(F)(F)F)nc3ccccc3c2=O)=C(O)C1,27.5% (active)
3,CC(C)Oc1ccc2ccccc2c1C=O,23.8% (active)
4,C=CCNC(=S)N1CCC(C(=O)c2ccc(OC)cc2)CC1,8.35%
5,COc1ccc(C(=O)CSc2cc(C)nc(SCC(=O)c3ccc(C)cc3)n2)cc1,12.2%
6,O=C(OCc1cc([N+](=O)[O-])cc2c1OCOC2)c1ccc2ccccc2n1,-2.61%
7,O=C(CCCN1C(=O)S/C(=C\c2ccccc2)C1=O)NNC(=O)c1ccccc1O,-1.57%
8,Cc1cc(=O)oc2cc(Oc3ccc(C(N)=O)cc3[N+](=O)[O-])ccc12,30%
9,CCCOC(=O)CSc1nc(N)c(C#N)c(-c2ccco2)c1C#N,8.7%
10,O=C(CCC1N=C2c3ccccc3N=C(SCc3ccc(Cl)cc3)N2C1=O)NCc1ccco1 (stereo unspecified),11.4%
11,COc1ccc(NC(=O)CSc2ncn[nH]2)c([N+](=O)[O-])c1,-0.25%
12,O=C(O)CC/C(=N\Nc1ccc([N+](=O)[O-])cc1)c1ccccc1,7.87%
13,CCOC(=O)c1cnc(Nc2nc3ccccc3o2)nc1C,0.38%
14,O=C(O)c1ccccc1C(=O)NNc1cccc(Cl)n1,0.28%
15,Cn1c(SCC(=O)Nc2ccc3c(c2)oc2ccccc23)nnc1-c1ccccc1,25.6% (active)
16,O=C(Oc1ccc(OC(=O)c2ccco2)c(S(=O)(=O)c2ccc(Cl)cc2)c1)c1ccco1,4.36%
17,Cc1cc(C)cc(OCC(=O)N(Cc2cccs2)C2CCS(=O)(=O)C2)c1 (stereo unspecified),2.35%
18,Cc1ccc(C(=O)Nc2ccc3c(c2)CCC3)o1,6.8%
19,Cc1ccc(S(=O)(=O)N(C)Cc2ccc(C(=O)N/N=C/c3ccc(OC(F)F)cc3)cc2)cc1,-2.98%
20,CC(C)CN(Cc1c(O)ccc2c3c(c(=O)oc12)CCC3)CC(C)C,34.7%
21,COc1cc(/C=C/C(=O)O)ccc1OCc1cnc(Cl)s1,0.41%
22,C=CCNc1cc(C(F)(F)F)nc(-c2ccccn2)n1,-2.8%
23,O=S(=O)(Nc1cccnc1)c1cc(Cl)ccc1Cl,25.4% (active)

row,Compound,inhibition
1,COc1ccc(NC(=O)c2ccccc2NS(=O)(=O)c2ccc(C)cc2)c([N+](=O)[O-])c1,11.4%
2,NC(=O)CN1C(=O)C2CCCCN2C(=O)c2ccccc21 (stereo unspecified),-4.54%
3,CN(CC(=O)Nc1ccc(N2CCOCC2)cc1)C(=O)COc1ccccc1F,0.51%
4,O=C(Cc1c(Cl)cccc1Cl)NCCc1ccc(Cl)cc1,13.8%
5,O=Cc1ccc2cccnc2n1,3.17%
6,O=C1C2=C(c3ccccc31)[N+](=O)[C@@H]1CCCC[C@@H]1N2[O-],8.78%
7,Cc1ccc(Oc2cc(NC(=O)CCCn3nc([N+](=O)[O-])c(Cl)c3C)cc([N+](=O)[O-])c2)cc1,2.94%
8,Cc1nn2c(N3CCOCC3)c3c(nc2c1-c1ccccc1)CCCC3,4.17%
9,CC(CCC(=O)O)C1CC[C@@]2(C)C3C(=O)CC4C(C)(C)C(O)CC[C@]4(C)C3C(=O)C[C@]12C (stereo partly specified),3%
10,O=C(/C=C/c1ccc(-c2ccccc2)o1)c1ccccc1,4.34%
11,O=C(O)CC(c1ccc(Cl)cc1)n1cccc1 (stereo unspecified),8.45%
12,O=C(NCc1ccccn1)C(=O)Nc1ccccc1,1.97%
13,O=C1C(C2=NC(C(=O)O)C3C(=O)N(c4ccccc4)C(=O)C23)=C(O)c2ccccc21 (stereo unspecified),10.7%
14,CC(=O)Nc1cccc(NC(=O)C2CCCN2C(=O)Nc2ccccc2C)c1 (stereo unspecified),-3.25%
15,COC(=O)C(=Nc1ccccc1)/C(C(=O)C(=O)N(C)c1ccccc1)=C(\O)c1ccccc1,16.3%
16,CCN1C(=O)/C(=c2\sc3nc(=O)c(Cc4ccccc4)nn3c2=O)c2ccccc21,7.93%
17,COc1ccccc1NC(=O)Cn1nc(Cc2cccnc2)c2ccccc2c1=O,4.36%
18,O=C(COc1ccc(Br)cc1)N1CCOCC1,-2.69%
19,CC(C)COc1ccc(C(=O)OCCN2CCOCC2)cc1,0.38%
20,Cc1ccc(C)c2[nH]c(=O)c(C(c3nnnn3Cc3ccccc3)N3CCc4ccccc4C3)cc12 (stereo unspecified),7.95%
21,Nc1ncc(Br)cc1S(=O)(=O)NCCC(=O)Nc1cccc(Cl)c1,0.42%
22,Cc1nc(N)nc(Cl)c1Cc1ccc(Cl)cc1,0.71%
23,CC(CCc1ccco1)NC(=O)Cn1ncc2c1-c1ccccc1OC2 (stereo unspecified),12.1%

row,Compound,inhibition
1,COc1ccc2nc(SCC(=O)N3CCCCC3)c(C#N)cc2c1,19.1%
2,O=C1CC(c2ccccc2)Cc2nc3nc(C(F)(F)F)nn3cc21 (stereo unspecified),-1.32%
3,COCc1nnc(NC(=O)c2sc3ccccc3c2Cl)s1,17.9%
4,CC(=O)Nc1ccc(NC(C)=O)s1,2.97%
5,COCCNC(=O)COc1ncnc2ccc(Br)cc12,0.71%
6,O=C(NNc1c(Cl)cc(Cl)cc1Cl)c1cccc([N+](=O)[O-])c1,0.41%
7,CC(=O)Nc1c(C(=O)c2ccccc2)oc2ccccc12,10.6%
8,CC1(NC(=S)NCCCCCCNC(=S)NC2(C)CCS(=O)(=O)C2)CCS(=O)(=O)C1 (stereo unspecified),-1.81%
9,C/C(=N\NC(=O)COc1ccc(C(C)(C)C)cc1)c1ccc(OC(F)F)cc1,6.66%
10,CC1CCCN(Cc2c(O)ccc3c(=O)c(-c4nc5ccccc5s4)c(N)oc23)C1 (stereo unspecified),24.6% (active)
11,CCOC(=O)C1=C2NC(=O)c3ccccc3N2C(=O)C1,7.37%
12,Cc1c(N=Cc2ccncc2)c(=O)n(-c2ccccc2)n1C,1.24%
13,Cc1ccc(OCC(=O)Nc2cccc(-c3nnc(-c4ccccc4)o3)c2)c(C)c1,2.43%
14,Cc1c(N=Cc2nc3ccccc3[nH]2)c(=O)n(-c2ccccc2)n1C,17.4%
15,Nc1cc(-c2cccc(F)c2)nn1S(=O)(=O)c1cccc2nsnc12,6.59%
16,O=C(CN1CCC(C(=O)c2cccc(F)c2)CC1)NCc1cccs1,11.7%
17,O=C(CSc1nc2ccccc2s1)NCCOc1ccc(Cl)cc1,-0.05%
18,CC(C)C[C@H](NC(=O)c1[nH]cnc1C(=O)N[C@@H](C)C(=O)OC(C)(C)C)C(=O)OC(C)(C)C,-4.65%
19,CN(CC(=O)Nc1ccc(F)cc1)C(=O)COc1ccc(C(=O)c2ccccc2)cc1,2.01%
20,O=C(CSc1ccc(-c2ccccn2)nn1)c1ccc(F)cc1,1.12%
21,Nc1nc(COc2ccc3ccccc3c2)cs1,-0.25%
22,Cc1oc(-c2cccs2)nc1CN1CC[C@@](O)(c2ccccc2)[C@H]2CCCC[C@@H]21,4.34%
23,O=C1NC(=O)/C(=C/c2ccccc2OCc2ccccc2)S1,19.3%

row,Compound,inhibition
1,Cc1ccc(CNC(=O)C2CCCN(S(=O)(=O)c3cccnc3)C2)cc1 (stereo unspecified),13%
2,Cc1ccccc1NC(=O)c1ccccc1O,12.9%
3,COc1ccc(CNC(=O)c2ccccc2SC)cc1,-2.23%
4,COc1cccc(/C=N/NC(=O)CN2CC(c3ccccc3)CC2=O)c1OC (stereo unspecified),0.13%
5,CCOC(=O)N1CCN(c2c(N3CCN(c4ccccc4F)CC3)c(=O)c2=O)CC1,3.17%
6,O=C(O)Cc1ccc(-c2ccccc2-c2ccccc2)cc1,6.14%
7,O=C(CCCN1C(=O)/C(=C/c2ccccc2Cl)SC1=S)NNC(=O)c1cccnc1,2.83%
8,Cc1cccc2cc(CN(Cc3cccs3)S(=O)(=O)c3ccc4c(c3)OCCO4)c(=O)[nH]c12,4.88%
9,COC(=O)[C@H](CC(C)C)NC(=O)NCc1ccc(Cl)cc1,5.26%
10,N/C(=N\OC(=O)c1cnn(-c2ccccc2)c1C(F)(F)F)c1ccc(C(F)(F)F)cc1,13.2%
11,Cn1cc(/C=C2\SC(=S)N(NC(=O)c3ccccc3)C2=O)c2ccccc21,3.01%
12,c1ccc(CCCCNCC2COc3ccccc3O2)cc1 (stereo unspecified),0.11%
13,CCCC1=[N+](CC)CCn2c(C)ccc21,47.2% (active)
14,CCCCn1c(NC(=O)c2ccccc2)c(C#N)c2nc3ccccc3nc21,2.47%
15,C[C@H](NC(=O)c1ccco1)C(=O)Nc1ccc(S(=O)(=O)N2CCCC2)cc1,-6.98%
16,Cc1cc(N2CCN(c3ccccn3)CC2)n2c(nc3ccccc32)c1C#N,-0.82%
17,O=C(C1CCCCN1S(=O)(=O)c1ccccc1[N+](=O)[O-])N1CCCC1 (stereo unspecified),-3.36%
18,Cc1ccc(/C=C2\SC(=S)N(C(Cc3ccccc3)C(=O)O)C2=O)cc1 (stereo unspecified),14.4%
19,Cc1occc1C(=O)NCCCc1ccccc1,0.03%
20,O=C(CSc1nc(-c2cccs2)cc(C(F)(F)F)n1)NCc1ccco1,8.47%
21,COc1ccc(C(=O)NNC(=O)Nc2ccc(C)cc2)cc1,-2.61%
22,CC(C)(C)NC(=O)COc1ccccc1C#N,-0.28%
